Experiment [1] deals with Platelet-activating factor acetylhydrolase (Homo sapiens) (UniProt Q13093). Kind of experiment: inhibition of plasma PAF acetylhydrolase – biochemical, fluorescence polarization, human, confirmation (AID 463230;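 active = mean inhibition of the triplicate above the hit cutoff set for the earlier primary screen, cut at about 25% in these data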;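 note: 0% = enzyme with DMSO and 100% = wells lacking pPAFAH enzyme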). Particulars: recombinant pPAFAH, FP-Rh probe fluorescence polarization; at 3.39 µM; active compounds read high. In general terms: Polarisation of emitted light reports the rotation of a fluorescent probe.

The target of experiment [2] is Protein phosphatase methylesterase 1 (Homo sapiens) (UniProt Q9Y570). The experiment can be described thus: human PME-1 methylesterase inhibition confirmation – biochemical, fluorescence polarization, FP-Rh probe, triplicate (AID 2171).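 Note: 0% = enzyme with DMSO and 100% = wells lacking PME-1.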 The conditions noted are these: recombinant PME-1, FP-Rh probe fluorescence polarization; at 5.9 µM; active compounds read high.
Protein phosphatase methylesterase 1 (Homo sapiens), sequence (Q9Y570 whole entry, looked up, the tested form may be a part): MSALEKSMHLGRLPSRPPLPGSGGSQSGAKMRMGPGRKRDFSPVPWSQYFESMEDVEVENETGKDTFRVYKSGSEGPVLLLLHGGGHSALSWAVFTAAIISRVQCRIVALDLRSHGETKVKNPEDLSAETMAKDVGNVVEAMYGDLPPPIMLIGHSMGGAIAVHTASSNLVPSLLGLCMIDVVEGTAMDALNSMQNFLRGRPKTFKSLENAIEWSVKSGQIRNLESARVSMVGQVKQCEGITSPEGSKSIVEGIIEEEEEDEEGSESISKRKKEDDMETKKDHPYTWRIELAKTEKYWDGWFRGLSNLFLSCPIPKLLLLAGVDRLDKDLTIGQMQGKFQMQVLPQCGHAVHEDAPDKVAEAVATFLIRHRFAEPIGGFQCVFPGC
Experiment [3] has as its target Nuclear receptor coactivator 3 (Homo sapiens) (UniProt Q9Y6Q9). Kind of experiment: NCOA3 GAL4-fusion reporter inhibition – cell-based, luminescence, quadruplicate, confirmation (AID 588792;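 active = mean inhibition over 43.08%, the solvent-only control mean plus 3 SD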;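 note: 0% = DMSO treated cells and 100% = gossypol at 36 µM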). The conditions noted are these: HEK293 GAL4-SRC3 luciferase reporter, at 3.6 µM, active compounds read high. A general note: A reporter such as luciferase makes a cellular process visible.

The test system of experiment [4] is transactivating tegument protein VP16 (Human herpesvirus 1), Gal4-VP16 luciferase reporter. Kind of experiment: repression of VP16-driven luciferase reporter – cell-based, luminescence, high throughput, counter-screen for SRC3 inhibitor project (AID 588794; in the data active = inhibition above about 30%). The conditions noted are these: mammalian cells, at 3.6 µM, active compounds read high.
For experiment [5], the target named is Nuclear receptor coactivator 1 (Homo sapiens) (UniProt Q15788). Kind of experiment: NCOA1 GAL4-fusion reporter inhibition – cell-based, luminescence, quadruplicate, confirmation (AID 588820;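 active = mean inhibition above 46.68%, the untreated control wells mean plus 3 SD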;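 note: 0% = DMSO wells and 100% = gossypol 36 µM treated wells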). Particulars: HEK293 GAL4-SRC1 luciferase reporter, at 3.6 µM, active compounds read high.
Nuclear receptor coactivator 1 (Homo sapiens), sequence (Q15788 whole entry, looked up, the tested form may be a part): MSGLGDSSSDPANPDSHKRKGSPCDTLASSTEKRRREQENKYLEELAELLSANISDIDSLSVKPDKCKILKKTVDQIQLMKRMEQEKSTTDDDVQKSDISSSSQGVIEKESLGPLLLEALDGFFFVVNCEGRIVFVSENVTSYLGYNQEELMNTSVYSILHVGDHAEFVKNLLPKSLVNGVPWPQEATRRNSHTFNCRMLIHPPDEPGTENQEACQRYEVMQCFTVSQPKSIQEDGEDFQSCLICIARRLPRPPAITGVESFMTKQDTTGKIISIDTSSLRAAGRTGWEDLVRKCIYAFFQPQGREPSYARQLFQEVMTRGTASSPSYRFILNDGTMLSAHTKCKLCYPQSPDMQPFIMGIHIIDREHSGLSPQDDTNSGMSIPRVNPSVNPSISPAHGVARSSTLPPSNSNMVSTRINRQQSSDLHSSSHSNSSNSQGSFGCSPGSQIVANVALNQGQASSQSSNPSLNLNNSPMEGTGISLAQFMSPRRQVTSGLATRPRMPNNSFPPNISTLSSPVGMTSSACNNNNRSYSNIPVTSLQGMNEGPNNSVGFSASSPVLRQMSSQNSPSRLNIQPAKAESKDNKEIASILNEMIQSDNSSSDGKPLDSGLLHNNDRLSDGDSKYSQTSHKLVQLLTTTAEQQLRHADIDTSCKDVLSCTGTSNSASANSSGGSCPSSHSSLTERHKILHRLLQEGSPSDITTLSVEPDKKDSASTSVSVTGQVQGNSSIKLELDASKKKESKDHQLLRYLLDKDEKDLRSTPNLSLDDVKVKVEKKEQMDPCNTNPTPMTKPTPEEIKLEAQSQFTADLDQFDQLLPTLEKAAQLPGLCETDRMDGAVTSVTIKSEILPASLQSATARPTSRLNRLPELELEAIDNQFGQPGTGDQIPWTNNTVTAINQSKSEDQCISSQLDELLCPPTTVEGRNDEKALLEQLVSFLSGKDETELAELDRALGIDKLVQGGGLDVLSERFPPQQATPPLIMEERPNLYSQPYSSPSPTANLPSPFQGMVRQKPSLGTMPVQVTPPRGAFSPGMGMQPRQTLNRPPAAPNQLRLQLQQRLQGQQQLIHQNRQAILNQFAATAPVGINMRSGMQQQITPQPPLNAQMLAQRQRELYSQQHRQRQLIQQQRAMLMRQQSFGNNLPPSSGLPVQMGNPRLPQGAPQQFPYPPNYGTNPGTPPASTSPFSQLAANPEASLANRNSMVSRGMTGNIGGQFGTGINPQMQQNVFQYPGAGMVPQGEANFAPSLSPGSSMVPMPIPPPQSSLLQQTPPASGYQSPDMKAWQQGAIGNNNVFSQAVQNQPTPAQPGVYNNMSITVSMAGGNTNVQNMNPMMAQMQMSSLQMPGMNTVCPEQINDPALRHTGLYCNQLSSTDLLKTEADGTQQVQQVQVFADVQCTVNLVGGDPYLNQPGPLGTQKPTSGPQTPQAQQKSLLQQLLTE
The nature of experiment [6]: repression of VP16-driven luciferase reporter – cell-based, luminescence, high throughput, counter-screen for SRC1 inhibitor project (AID 588824; in the data active = inhibition above about 25%). The conditions noted are these: cell-based VP16 transactivation luciferase luminescence; at 3.6 µM; active compounds read high.
In experiment [7] the test system is transactivating tegument protein VP16 (Human herpesvirus 1). The experiment can be described thus: compounds suppressing VP16-driven luciferase signal – cell-based, luminescence, single concentration, counter-screen for SRC2 inhibitor project (AID 652007; in the data active = inhibition above about 36%). Particulars: cell-based VP16 transactivation luciferase reporter, at 8.9 µM, active compounds read high.
In experiment [8] the target is Nuclear receptor coactivator 2 (Homo sapiens) (UniProt Q15596). The experiment can be described thus: inhibition of GAL4-SRC2 driven luciferase expression – cell-based, luminescence, HEK293, triplicate, confirmation (AID 652008;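 active = mean inhibition above 46.5%, the solvent-only control mean plus 3 SD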;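 note: 0% = DMSO-treated cells and 100% = Gossypol at 36 µM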). The conditions noted are these: HEK293 GAL4-SRC2 luciferase reporter, at 8.9 µM, active compounds read high.
Nuclear receptor coactivator 2 (Homo sapiens), sequence (Q15596 whole entry, looked up, the tested form may be a part): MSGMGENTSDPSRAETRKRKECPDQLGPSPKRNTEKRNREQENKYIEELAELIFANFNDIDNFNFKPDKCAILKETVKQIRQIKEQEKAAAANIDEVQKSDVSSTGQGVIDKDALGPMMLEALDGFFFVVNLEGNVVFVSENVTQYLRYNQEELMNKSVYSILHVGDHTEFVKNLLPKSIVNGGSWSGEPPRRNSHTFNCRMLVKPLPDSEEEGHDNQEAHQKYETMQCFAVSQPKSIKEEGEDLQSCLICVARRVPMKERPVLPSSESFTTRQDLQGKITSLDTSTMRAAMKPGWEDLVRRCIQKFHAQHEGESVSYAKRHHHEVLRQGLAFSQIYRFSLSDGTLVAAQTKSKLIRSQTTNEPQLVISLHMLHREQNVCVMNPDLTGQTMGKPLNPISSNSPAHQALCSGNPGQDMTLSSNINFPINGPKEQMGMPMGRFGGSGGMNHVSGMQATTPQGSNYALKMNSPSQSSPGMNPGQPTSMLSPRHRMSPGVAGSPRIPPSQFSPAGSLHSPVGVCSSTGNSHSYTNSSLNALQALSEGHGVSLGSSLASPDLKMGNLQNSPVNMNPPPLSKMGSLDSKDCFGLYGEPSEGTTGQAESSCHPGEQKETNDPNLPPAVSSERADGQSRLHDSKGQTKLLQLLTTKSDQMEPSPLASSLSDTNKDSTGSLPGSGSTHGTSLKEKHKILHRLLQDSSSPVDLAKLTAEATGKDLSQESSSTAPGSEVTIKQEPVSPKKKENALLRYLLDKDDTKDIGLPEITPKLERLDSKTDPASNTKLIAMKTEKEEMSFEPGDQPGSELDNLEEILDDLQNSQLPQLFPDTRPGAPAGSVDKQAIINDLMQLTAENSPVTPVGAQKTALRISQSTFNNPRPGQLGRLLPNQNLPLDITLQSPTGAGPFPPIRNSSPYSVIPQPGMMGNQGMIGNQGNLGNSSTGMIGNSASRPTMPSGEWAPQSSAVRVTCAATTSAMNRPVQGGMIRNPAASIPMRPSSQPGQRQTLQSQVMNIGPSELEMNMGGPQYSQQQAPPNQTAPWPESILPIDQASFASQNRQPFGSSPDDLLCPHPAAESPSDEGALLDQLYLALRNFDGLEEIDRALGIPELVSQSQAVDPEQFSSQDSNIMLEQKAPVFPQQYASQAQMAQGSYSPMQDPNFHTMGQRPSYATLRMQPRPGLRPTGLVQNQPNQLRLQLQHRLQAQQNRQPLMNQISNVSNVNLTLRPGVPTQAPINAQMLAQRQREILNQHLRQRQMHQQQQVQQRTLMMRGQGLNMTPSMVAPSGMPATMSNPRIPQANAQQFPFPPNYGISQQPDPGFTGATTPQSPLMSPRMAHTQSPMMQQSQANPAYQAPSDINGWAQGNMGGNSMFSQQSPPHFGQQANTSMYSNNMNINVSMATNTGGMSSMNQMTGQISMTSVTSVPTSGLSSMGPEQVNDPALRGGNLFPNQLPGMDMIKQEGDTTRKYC
The target of experiment [9] is Glutathione S-transferase omega-1 (Homo sapiens) (UniProt P78417). Kind of experiment: recombinant GSTO1 blockers, retest – biochemical, fluorescence polarization, triplicate, counter-screen for RBBP9 inhibitor project, confirmation (AID 2176;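 active = inhibition above the primary screen's cutoff, its mean inhibition plus 3 SD, cut at about 35% in these data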;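 note: loss of polarization as inhibitors block binding of rhodamine sulfonate ester activity probe; 0% = GSTO1 with DMSO and 100% = wells lacking GSTO1 enzyme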). Particulars: recombinant GSTO1, probe fluorescence polarization; at 5.96 µM; active compounds read high.
The target of experiment [10] is Protein-arginine deiminase type-4 (Homo sapiens) (UniProt Q9UM07). Kind of experiment: protein arginine deiminase 4 blockade, retest – biochemical, fluorescence polarization, confirmation (AID 488796;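 active = mean inhibition across replicates above the hit cutoff set by the earlier primary screen, cut at about 15% in these data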;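 note: inhibitors block active-site labeling by the probe so polarization falls; 0% = PAD4 with probe and DMSO and 100% = probe without PAD4 enzyme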). Particulars: recombinant PAD4, RCA probe fluorescence polarization; at 6.36 µM; active compounds read high.
A short description of experiment [11]: StAR promoter reporter inhibitors, counter-screen for LRH-1 inverse agonist project, cell-based, luminescence, high throughput (AID 651611; in the data active = inhibition above about 28%). Particulars: StAR promoter luciferase reporter counterscreen, at 3.6 µM, active compounds read high.
Experiment [12] concerns the target Nuclear receptor subfamily 5 group A member 2 (Homo sapiens) (UniProt O00482). The experiment can be described thus: NR5A2 activity suppression in reporter cells – cell-based, luminescence, confirmation (AID 651613; in the data active = inhibition above about 42%;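 note: HEK293T cells co-transfected with LRH-1 and StAR promoter luciferase reporter; 0% = vehicle wells and 100% = parental cells lacking receptor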). The conditions noted are these: cell-based LRH-1 luciferase reporter, inverse agonism; at 3.6 µM; active compounds read high.
Experiment [13] has as its target Steroidogenic factor 1 (Homo sapiens) (UniProt Q13285). Kind of experiment: inverse agonism at SF1 nuclear receptor – cell-based, luminescence, high throughput, counter-screen for LRH-1 inverse agonist project (AID 651614; in the data active = inhibition above about 44%;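 note: cells cotransfected with StAR promoter reporter and SF1 expression vector; 0% = vehicle on cells with receptor and 100% = vehicle on cells lacking receptor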). The conditions noted are these: cell-based SF1 luciferase reporter, at 3.6 µM, active compounds read high.
Experiment [14] in a line: compounds suppressing VP16-driven luciferase signal – cell-based, luminescence, high throughput, counter-screen for LRH-1 inverse agonist project (AID 651615; in the data active = inhibition above about 33%). Particulars: Gal4-VP16 luciferase reporter cells, at 3.6 µM, active compounds read high. Background: The purpose of a counterscreen is to sort out artefacts and off-target activity.
Experiment [15] concerns the target Oxytocin receptor (Homo sapiens) (UniProt P30559). Kind of experiment: oxytocin receptor activation, retest of hits – fluorescence, CHO-OTR cells, triplicate, confirmation (AID 434963;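 active = mean activation above about 20% derived from the earlier single-dose screen, limit read from the data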;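 note: peak over minimum fluorescence ratio per well during a 100 second FLIPR read; 0% = DMSO alone and 100% = oxytocin high control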). Particulars: Fluo-8 calcium fluorescence, agonist, at 3 µM, active compounds read high.
Experiment [16] has as its target Vasopressin V1a receptor (Homo sapiens) (UniProt P37288). The experiment can be described thus: activators of vasopressin V1R in CHO cells – cell-based, triplicate, fluorescence, counter-screen for OXTR agonist project (AID 434991;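 active = mean activation over triplicate exceeds the hit threshold set in the earlier primary screen, cut at about 20% in these data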;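 note: peak over basal fluorescence ratio within a 100 second read; 0% = DMSO alone and 100% = 3 nM vasopressin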). The conditions noted are these: Fluo-8 calcium fluorescence, at 3 µM, active compounds read high.

Molecules are shown by their SMILES. Values without a mark were called inactive. The list shows a part of the results. Active and inactive are the calls of the source.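 Rule for the calls, unless noted: active = inhibition above the hit cutoff set in the earlier primary screen (cut at about 27% in these data); inactive = the rest.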

By inhibition is commonly meant the relative decrease from the control value, in per cent.

Nuclear receptor coactivator 3 (Homo sapiens), sequence (Q9Y6Q9 whole entry, looked up, the tested form may be a part): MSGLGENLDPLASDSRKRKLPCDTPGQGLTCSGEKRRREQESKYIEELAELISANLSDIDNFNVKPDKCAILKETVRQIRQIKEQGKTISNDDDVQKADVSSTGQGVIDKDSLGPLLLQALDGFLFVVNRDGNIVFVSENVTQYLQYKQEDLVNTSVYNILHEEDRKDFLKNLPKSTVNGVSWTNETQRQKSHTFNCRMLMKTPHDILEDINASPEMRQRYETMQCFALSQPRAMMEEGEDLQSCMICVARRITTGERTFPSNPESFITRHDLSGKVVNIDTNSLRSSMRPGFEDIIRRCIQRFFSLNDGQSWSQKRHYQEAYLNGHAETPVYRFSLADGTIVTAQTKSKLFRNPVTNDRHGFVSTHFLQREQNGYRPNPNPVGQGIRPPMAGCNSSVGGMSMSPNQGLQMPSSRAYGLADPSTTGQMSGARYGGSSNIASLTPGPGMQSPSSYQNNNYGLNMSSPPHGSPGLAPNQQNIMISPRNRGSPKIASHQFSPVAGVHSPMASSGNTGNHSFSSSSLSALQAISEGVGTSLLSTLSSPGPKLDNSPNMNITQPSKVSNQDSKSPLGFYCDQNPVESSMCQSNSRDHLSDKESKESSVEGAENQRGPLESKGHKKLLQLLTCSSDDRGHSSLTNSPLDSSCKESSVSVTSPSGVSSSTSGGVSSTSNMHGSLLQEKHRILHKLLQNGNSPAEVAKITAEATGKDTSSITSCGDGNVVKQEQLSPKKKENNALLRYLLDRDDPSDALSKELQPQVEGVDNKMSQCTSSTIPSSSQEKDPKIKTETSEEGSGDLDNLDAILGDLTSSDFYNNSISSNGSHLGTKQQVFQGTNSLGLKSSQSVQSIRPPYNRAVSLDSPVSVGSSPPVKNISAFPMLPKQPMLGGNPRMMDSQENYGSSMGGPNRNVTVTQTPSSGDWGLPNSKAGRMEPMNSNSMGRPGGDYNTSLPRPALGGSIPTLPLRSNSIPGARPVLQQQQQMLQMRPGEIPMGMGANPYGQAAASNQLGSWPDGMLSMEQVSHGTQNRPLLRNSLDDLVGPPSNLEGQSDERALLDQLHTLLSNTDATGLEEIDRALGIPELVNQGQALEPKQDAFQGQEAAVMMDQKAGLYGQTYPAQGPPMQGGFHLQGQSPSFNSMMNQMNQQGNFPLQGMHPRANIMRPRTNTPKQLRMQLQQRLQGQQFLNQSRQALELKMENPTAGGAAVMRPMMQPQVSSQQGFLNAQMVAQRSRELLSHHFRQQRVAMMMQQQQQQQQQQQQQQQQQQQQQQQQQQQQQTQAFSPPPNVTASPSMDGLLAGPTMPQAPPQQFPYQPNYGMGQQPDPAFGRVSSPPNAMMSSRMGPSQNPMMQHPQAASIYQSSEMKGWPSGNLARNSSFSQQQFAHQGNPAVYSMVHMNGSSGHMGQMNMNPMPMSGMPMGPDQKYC
Oxytocin receptor (Homo sapiens), sequence (P30559 whole entry, looked up): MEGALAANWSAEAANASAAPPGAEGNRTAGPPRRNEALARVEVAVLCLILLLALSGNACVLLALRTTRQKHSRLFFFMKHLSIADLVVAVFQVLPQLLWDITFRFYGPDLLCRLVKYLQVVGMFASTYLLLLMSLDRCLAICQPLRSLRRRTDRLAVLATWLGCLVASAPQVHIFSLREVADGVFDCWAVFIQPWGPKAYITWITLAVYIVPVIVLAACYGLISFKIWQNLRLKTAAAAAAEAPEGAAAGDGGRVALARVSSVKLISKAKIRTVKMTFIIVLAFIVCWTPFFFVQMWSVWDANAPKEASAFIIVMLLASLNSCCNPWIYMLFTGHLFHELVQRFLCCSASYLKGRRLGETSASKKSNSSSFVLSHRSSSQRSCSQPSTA

For the compound `NCCc1ccc(S(=O)(=O)F)cc1`, the inhibition in [1] was 71.9% (active).
As for `C[n+]1c2ccccc2nc2ccc(NCCO)cc21`, the inhibition in [2] was 35% (active).
Still for that read-out and setting: the value for `Cc1ccc(C(O)P(=O)(Oc2ccccc2)Oc2ccccc2)cc1` (stereo not given) was 59.9% (active).
For `O=C1C(=O)c2ccccc2-c2ccccc21`, the inhibition was 42.8% (active) in [2]; 97.1% (active) in experiment [3]; 95.2% (active) in experiment [4]; 95.1% (active) in experiment [5]; 93.5% (active) in experiment [6]; 96.5% (active) in experiment [7]. The inhibition in [8] was 98.8% (active).
As for `COc1ccc(-n2c(/C=C/c3ccc(O)c(O)c3)nc3ccccc3c2=O)cc1`, the inhibition in [2] was -10.6%.
For `O=C(O)COc1ccccc1/C=C1\C(=O)NC(=O)N(CCC2=CCCCC2)C1=O`, the inhibition in experiment [9] was 9.09%.
As for `COc1ccccc1C1=NCc2nnc(CSC)n2-c2ccc(Cl)cc21`, the inhibition in [10] was 12.9%.
In the case of `Cc1nc2c(=O)n(C)c(=O)nc-2n(C)n1`, the inhibition in experiment [2] was 33% (active); in experiment [11], 78.3% (active); in experiment [12], 94.5% (active); in experiment [13] it was 83.4% (active); in experiment [14] it was 90.8% (active); in [7] it was 62.6% (active). Besides, in [8], the inhibition was 77.8% (active).
`CC(Cc1ccccc1)NCCC(c1ccccc1)c1ccccc1` (stereo not given): the activation is 11.2% in [15] and 4.33% in experiment [16].
As for `CCCCn1c(O)c(C(C)=Nc2ccc(C(=O)O)cc2)c(=O)[nH]c1=O`, the results for the inhibition in experiment [3] and in [4] were 1.79% and 12.1%, respectively.
With `CCCCNS(=O)(=O)c1ccc(OCC(=O)N2CCN(Cc3ccc4c(c3)OCO4)CC2)cc1`, the inhibition is 10.7% in experiment [3] and 26.6% in [4].
`COC(=O)[C@]12OC[C@]34C([C@@H](O)[C@@H]1O)[C@]1(C)CC(=O)C(O)=C(C)[C@@H]1C[C@H]3OC(=O)[C@H](O)[C@@H]24` (stereo not given in full): the inhibition in experiment [3] was 71.6% (active); in experiment [4], 64.2% (active); in experiment [5] it was -32.4%; in experiment [6], 68.8% (active).

The values above are taken from PubChem BioAssay.
